The values that follow come from PubChem BioAssay AID1832 (Broad Institute, 2009).

The structures appear in SMILES notation. In all, about 300,000 compounds went through this assay and about 1,100 (0.37%) were called active. The full list was thinned out, with actives kept by preference. Unmarked numbers belong to inactive results.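 How the source made its calls: active means inhibition past about -25% in most replicates, and total fluorescence under double the plate's negative control median (limit read from the data); inconclusive means replicates evenly split on the limit, or fluorescence at least double controls; inactive means too little inhibition in most replicates.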

The target in the assay is Zinc finger protein mex-5 (Caenorhabditis elegans) (UniProt Q9XUB2). The assay can be described thus: MEX-5 zinc finger RNA-binding disruptors – biochemical, C. elegans, fluorescence polarization, MLPCN library, primary screen (AID 1832).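 Further: 0% = DMSO and -100% = 5 µM competing unlabeled TCR2 RNA.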 Conditions: MEX-5/FITC-TCR2 RNA binding, at 10 µM, hits give low values. For orientation: Fluorescence polarisation rises when a labelled molecule tumbles more slowly, as on binding a larger partner.
Zinc finger protein mex-5 (Caenorhabditis elegans), sequence (Q9XUB2 whole entry, looked up): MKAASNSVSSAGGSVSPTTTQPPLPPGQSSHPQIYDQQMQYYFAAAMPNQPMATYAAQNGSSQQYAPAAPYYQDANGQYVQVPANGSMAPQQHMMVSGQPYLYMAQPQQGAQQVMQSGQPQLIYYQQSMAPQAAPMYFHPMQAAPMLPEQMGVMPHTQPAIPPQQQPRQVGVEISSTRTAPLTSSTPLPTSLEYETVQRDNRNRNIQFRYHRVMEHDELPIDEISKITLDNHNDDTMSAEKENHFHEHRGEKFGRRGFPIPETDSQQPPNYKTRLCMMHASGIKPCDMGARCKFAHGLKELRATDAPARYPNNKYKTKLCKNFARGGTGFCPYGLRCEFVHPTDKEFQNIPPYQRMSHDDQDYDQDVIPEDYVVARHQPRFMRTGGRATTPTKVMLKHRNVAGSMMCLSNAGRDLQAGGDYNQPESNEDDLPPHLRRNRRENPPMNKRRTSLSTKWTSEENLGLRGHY
Regarding `O=C1NC(=O)N(c2ccccc2)C(=O)/C1=C/c1ccc([N+](=O)[O-])s1`, the activity score (negative = inhibition of binding) is -35.6% (active). For the compound `COc1ccc(CN2C(=O)NC(=O)/C(=C\c3ccc(OC)c(OC)c3OC)C2=O)cc1`, the activity score (negative = inhibition of binding) was 7.01%. With `O=Cc1cn(Cc2ccc(F)cc2Cl)c2ccccc12` the figure was -1.5%; with `CN(C)CC1CCCCC1OC(=O)c1ccc(Cl)c(Cl)c1` (stereo not given), -0.533%. The figure for `COc1ccc(N2C(=O)/C(=C/c3ccco3)C(=O)NC2=S)cc1` is -95.1% (active); for `COc1cccc(-c2nc3ccc(N4CCN(C)CC4)cc3[nH]2)c1` it is 2.54%; for `O=C1NC(=O)N(c2ccc(F)cc2)C(=O)/C1=C/c1ccc2c(c1)CCCN2Cc1ccccc1` it is -7.18%. With `Cc1cc(/C=C2/C(=O)NC(=O)N(Cc3ccco3)C2=O)c(C)n1-c1ccc(C(=O)O)cc1` the figure was -4.55%; with `COc1ccc2[nH]c3c(c2c1)CCN[C@H]3C`, 2.22%; with `Cc1cccc(N2C(=O)NC(=O)/C(=C\c3cnn(-c4ccccc4)c3)C2=O)c1`, 1.06%.
